According to PubChem BioAssay (NCATS):
Records with an inconclusive call do not appear. Active and inactive are the calls of the source. Calls follow the shape of the dose curve; as a rule, active = well fitted curve in the direction sought with a large enough effect; inconclusive = small, poorly fitted or top-dose-only effect, or another doubt; inactive = no such curve, though single readings can be large; an effect the other way counts as inactive or inconclusive.

Legend:
[1] = Quantitative High-Throughput drug screen in 47 multiple myeloma cell lines against the NCATS MIPE library collection: Karpas25_ECACC cell viability assay (AID 1918968; also: nearly all actives have a fitted effect of over 35% in size)
Method in brief: (§1)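 We plated 500 myeloma cells per well, pinned in MIPE 4.0 compounds, and incubated for 48 hours at 37C. ATP was then quantified with CellTiter-Glo, with DMSO and media-only wells defining 100% and 0%.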

[2] = Quantitative High-Throughput drug screen in 47 multiple myeloma cell lines against the NCATS MIPE library collection: KMS27_JCRB cell viability assay (AID 1918970); also: nearly all actives have a fitted effect of over 30% in size
Method in brief: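 KMS27_JCRB myeloma cells, 500 per well, exposed 48 h at 37 C, 5% CO2 to MIPE 4.0 compounds. Viability from ATP by CellTiter-Glo luminescence, normalized to DMSO (100%) and medium-only (0%) wells.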

[3] = Quantitative High-Throughput drug screen in 47 multiple myeloma cell lines against the NCATS MIPE library collection: KMS12BM_JCRB cell viability assay (AID 1918971); also: nearly all actives have a fitted effect of over 35% in size
Method in brief: (§2)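 Viability readout: CellTiter-Glo luminescence following 5 min room-temperature incubation with reagent. Prior exposure: 48 h, 37C, humidified 5% CO2, 500 cells per well.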

[4] = Quantitative High-Throughput drug screen in 47 multiple myeloma cell lines against the NCATS MIPE library collection: KMS12PE_JCRB cell viability assay (AID 1918972); also: nearly all actives have a fitted effect of over 30% in size
Method in brief: as §2

[5] = Quantitative High-Throughput drug screen in 47 multiple myeloma cell lines against the NCATS MIPE library collection: KMS26_JCRB cell viability assay (AID 1918975); also: nearly all actives have a fitted effect of over 45% in size
Method in brief: as §2

[6] = Quantitative High-Throughput drug screen in 47 multiple myeloma cell lines against the NCATS MIPE library collection: KMS28PE_JCRB cell viability assay (AID 1918983); also: nearly all actives have a fitted effect of over 35% in size
Method in brief: (§3)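 Cells were exposed to library compounds for 48 hours, after which ATP was measured by CellTiter-Glo. Signal was taken as median relative luminescence units.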

[7] = Quantitative High-Throughput drug screen in 47 multiple myeloma cell lines against the NCATS MIPE library collection: L363_DSMZ cell viability assay (AID 1918984); also: nearly all actives have a fitted effect of over 40% in size
Method in brief: as §3

[8] = Quantitative High-Throughput drug screen in 47 multiple myeloma cell lines against the NCATS MIPE library collection: OCIMY7_PLB cell viability assay (AID 1918987); details: OCI-MY7 myeloma viability, CellTiter-Glo ATP, 48 h; viability (% of DMSO): at 45.8 µM (top of the series); also: nearly all actives have a fitted effect of over 65% in size
Method in brief: as §3

[9] = Quantitative High-Throughput drug screen in 47 multiple myeloma cell lines against the NCATS MIPE library collection: OCIMY5_PLB cell viability assay (AID 1918988); also: nearly all actives have a fitted effect of over 65% in size
Method in brief: as §3

[10] = Quantitative High-Throughput drug screen in 47 multiple myeloma cell lines against the NCATS MIPE library collection: NCIH929_DSMZ cell viability assay (AID 1918978); also: nearly all actives have a fitted effect of over 35% in size
Method in brief: as §3

[11] = Quantitative High-Throughput drug screen in 47 multiple myeloma cell lines against the NCATS MIPE library collection: OCIMY1_PLB cell viability assay (AID 1918979); also: nearly all actives have a fitted effect of over 35% in size
Method in brief: as §3

[12] = Quantitative High-Throughput drug screen in 47 multiple myeloma cell lines against the NCATS MIPE library collection: MM1S_ATCC cell viability assay (AID 1918980); also: nearly all actives have a fitted effect of over 45% in size
Method in brief: as §3

[13] = Quantitative High-Throughput drug screen in 47 multiple myeloma cell lines against the NCATS MIPE library collection: MM1R_ATCC cell viability assay (AID 1918981); also: nearly all actives have a fitted effect of over 35% in size
Method in brief: as §3

[14] = Quantitative High-Throughput drug screen in 47 multiple myeloma cell lines against the NCATS MIPE library collection: LP1_DSMZ cell viability assay (AID 1918982); also: nearly all actives have a fitted effect of over 35% in size
Method in brief: as §3

[15] = Quantitative High-Throughput drug screen in 47 multiple myeloma cell lines against the NCATS MIPE library collection: KMS34_JCRB cell viability assay (AID 1918985); also: nearly all actives have a fitted effect of over 40% in size
Method in brief: as §3

[16] = Quantitative High-Throughput drug screen in 47 multiple myeloma cell lines against the NCATS MIPE library collection: MOLP8_DSMZ cell viability assay (AID 1918977); also: nearly all actives have a fitted effect of over 45% in size
Method in brief: as §3

[17] = Quantitative High-Throughput drug screen in 47 multiple myeloma cell lines against the NCATS MIPE library collection: MMM1_PLB cell viability assay (AID 1918976); also: nearly all actives have a fitted effect of over 35% in size
Method in brief: as §3

[18] = Quantitative High-Throughput drug screen in 47 multiple myeloma cell lines against the NCATS MIPE library collection: KMS20_JCRB cell viability assay (AID 1918973); also: nearly all actives have a fitted effect of over 45% in size
Method in brief: as §1

Measured: Potency
Potency is read from the fitted curve at half-maximal effect.

CC(C)C(=O)Nc1ncc(-c2cc(C(F)F)nn2-c2c(Cl)cccc2Cl)s1
active: [1] 20.9 µM | [2] 14.8 µM | [3] 26.4 µM | [4] 16.6 µM | [5] 18.7 µM | [6] 20.9 µM | [7] 8.33 µM | [8] 16.6 µM | [9] 18.7 µM

N#Cc1ccc(NC(=O)Nc2ccccc2Br)c2n[nH]nc12
inactive: [3] | [11] | [13] | [14] | [6] | [15]
active: [1] 16.6 µM | [2] 13.2 µM | [4] 9.35 µM | [10] 18.7 µM | [12] 26.4 µM | [7] 13.2 µM

COc1ccc(-c2coc3cc(O)ccc3c2=O)cc1
active: [16] 0.0059 µM
not listed: [3] | [5] | [6] | [7] | [9] | [17] | [18]
inactive: all other assays above

C[C@H](NC(=O)c1sccc1OCc1ccc(Cl)cc1)c1ccccc1
active: [1] 16.6 µM | [3] 18.7 µM | [17] 16.6 µM | [11] 16.6 µM | [12] 18.7 µM | [14] 16.6 µM | [6] 16.6 µM | [9] 16.6 µM
inactive: [2] | [4]

CC(=O)O[C@]1(C(C)=O)CC[C@@H]2[C@@H]3C[C@H](C)C4=CC(=O)CC[C@]4(C)[C@H]3CC[C@@]21C
inactive: [2] | [4]
active: [1] 18.7 µM | [3] 16.6 µM | [5] 23.5 µM | [17] 20.9 µM | [12] 13.2 µM | [8] 23.5 µM | [9] 16.6 µM

O=c1cc(CN2CCOCC2)occ1OCCCCCSc1ccnc2cc(C(F)(F)F)ccc12
active: [1] 0.743 µM | [2] 20.9 µM | [3] 5.9 µM | [4] 16.6 µM | [5] 16.6 µM | [17] 16.6 µM | [10] 3.72 µM | [6] 2.64 µM | [7] 16.6 µM | [8] 11.8 µM | [9] 16.6 µM

NC(=O)c1cccc(-c2cc(Nc3ccc(OC(F)(F)F)cc3)ncn2)c1
active: [1] 8.33 µM | [2] 18.7 µM | [3] 23.5 µM | [4] 16.6 µM | [17] 20.9 µM | [7] 8.33 µM | [8] 13.2 µM
inactive: [11] | [12]

CO[C@H]1C=CC=C(C)C(=O)NC2=CC(=O)C(NCCN(C)C)=C(C[C@@H](C)C[C@H](OC)[C@@H](O)[C@@H](C)C=C(C)[C@@H]1OC(N)=O)C2=O
active: [1] 0.059 µM | [2] 0.0264 µM | [3] 0.0469 µM | [4] 0.0662 µM | [18] 0.001 µM | [5] 0.0332 µM | [17] 1.66 µM | [10] 0.059 µM | [11] 0.132 µM | [12] 0.105 µM | [13] 0.0296 µM | [14] 0.418 µM | [6] 0.0166 µM | [15] 0.0132 µM | [8] 0.0662 µM | [9] 0.0118 µM

CCOC(=O)O[C@]1(C(=O)OCCl)CC[C@@H]2[C@H]3CCC4=CC(=O)C=C[C@]4(C)[C@@H]3[C@@H](O)C[C@@]21C
inactive: [2] | [4] | [16] | [10] | [11] | [13] | [6] | [7]
active: [1] 0.526 µM

COc1cc2c(cc1OC)CN(CCc1ccc(NC(=O)c3cc(OC)c(OC)cc3NC(=O)c3cnc4ccccc4c3)cc1)CC2
inactive: [2] | [4] | [16] | [11] | [7] | [15]
active: [1] 8.33 µM | [3] 10.5 µM | [17] 2.35 µM | [10] 8.33 µM | [12] 2.64 µM | [8] 6.62 µM

CCCCCCCCCCCC1=C(O)C(=O)C=C(O)C1=O
active: [1] 2.96 µM | [2] 0.187 µM | [3] 23.5 µM | [4] 1.18 µM | [7] 0.469 µM | [8] 10.5 µM | [9] 29.6 µM

Cc1ccc(F)c(NC(=O)Nc2ccc(-c3cccc4[nH]nc(N)c34)cc2)c1
active: [1] 26.4 µM | [2] 10.5 µM | [3] 26.4 µM | [4] 8.33 µM | [5] 23.5 µM | [16] 26.4 µM | [10] 9.35 µM | [13] 23.5 µM | [6] 26.4 µM | [7] 4.18 µM | [15] 26.4 µM | [8] 4.69 µM | [9] 20.9 µM
